Measured values: PubChem BioAssay AID1690 (NMMLSC, 2009)
Measured potencies and affinities stand elsewhere. Values without a mark were called inactive.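 Rule for the calls: active = combined score above 51, weighing potency under 20 µM and fitted curve span over 20%; inactive = the rest.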

Biological target: Broad substrate specificity ATP-binding cassette transporter ABCG2 (Homo sapiens) (UniProt Q9UNQ0)
Assay: blockers of JC-1 export by ABCG2 – Ig-MXP3 cells, flow cytometry, dose response (AID 1690)
Settings: JC-1 efflux; series mostly up to 33.3 µM; inhibition: at the top concentration

Chain of Broad substrate specificity ATP-binding cassette transporter ABCG2 (Homo sapiens) (Q9UNQ0 whole entry, looked up): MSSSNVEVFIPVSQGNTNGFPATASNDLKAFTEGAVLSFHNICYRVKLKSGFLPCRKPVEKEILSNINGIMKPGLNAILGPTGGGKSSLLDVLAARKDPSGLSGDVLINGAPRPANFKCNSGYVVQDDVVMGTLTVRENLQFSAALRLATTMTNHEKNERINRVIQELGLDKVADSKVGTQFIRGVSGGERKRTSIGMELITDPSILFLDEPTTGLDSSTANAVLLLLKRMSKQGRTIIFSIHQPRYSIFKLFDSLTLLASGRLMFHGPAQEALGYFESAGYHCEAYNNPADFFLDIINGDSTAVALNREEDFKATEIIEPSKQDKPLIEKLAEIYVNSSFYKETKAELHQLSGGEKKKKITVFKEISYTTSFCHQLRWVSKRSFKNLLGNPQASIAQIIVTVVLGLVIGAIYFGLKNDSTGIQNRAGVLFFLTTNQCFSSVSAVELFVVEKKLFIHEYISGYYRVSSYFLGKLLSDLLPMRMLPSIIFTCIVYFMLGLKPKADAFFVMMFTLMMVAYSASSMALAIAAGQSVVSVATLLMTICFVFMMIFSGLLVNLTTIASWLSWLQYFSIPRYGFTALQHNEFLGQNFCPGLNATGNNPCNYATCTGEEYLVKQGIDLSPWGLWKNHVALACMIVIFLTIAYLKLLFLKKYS

SMILES | inhibition
COc1ccccc1Nc1nc2nonc2nc1N1CCCCC1C (stereo unspecified) | 9.37% [at 66.6 µM]
COC(=O)c1cc(NC(=O)c2ccccc2)c(=O)oc1/C=C/Nc1ccc(Oc2ccccc2)cc1 | -230% [at 66.6 µM]
CC(=O)Nc1ccc(Nc2ccc(S(=O)(=O)C(F)(F)F)cc2[N+](=O)[O-])cc1 | 42.1%
COc1ccc(CCNC(=O)COC(=O)/C=C/c2ccc(OC)c(OC)c2)cc1 | 51.7%
N#CC(C#N)=C1C=C2C=C(N3CCCCCC3)CCC2CC1 (stereo unspecified) | 100%
CCOC(=O)c1sc2cc([N+](=O)[O-])cc(SCC(C)C)c2c1N | -5.78% [at 66.6 µM]
COc1ccc(/C=N/NC(=O)c2cccnc2)cc1CN1CCN(c2ccc(F)cc2)CC1 | 60%
CN(C)c1ccc(/C=C2\SC(=S)N(Nc3ncc(C(F)(F)F)cc3Cl)C2=O)cc1 | 58.1%
Cc1nc2cc(-c3cccc(F)c3)nn2c(N2CCN(C(=O)c3ccco3)CC2)c1C | 74.5%
N#CC(C#N)=C1C=C2C=C(N3CCOCC3)CCC2CC1 (stereo unspecified) | 57.5%
CNc1nc2cc([N+](=O)[O-])c([N+](=O)[O-])cc2nc1NC | 80.2% [at 11.1 µM]
CCCCN1/C(=C/c2ccc3ccccc3[n+]2CC)Sc2ccccc21 | 100% [at 66.6 µM]
CCN1/C(=C\C=C\c2oc3ccc4ccccc4c3[n+]2CC)Oc2ccc3ccccc3c21 | 46.5% [at 66.6 µM]
CCCCn1c(O)c(N=Nc2ccccn2)c2ccccc21 | 85.4% [at 66.6 µM]
CN1CCN(C2=CC3=CC(=C(C#N)C#N)CCC3CC2)CC1 (stereo unspecified) | 30.5%
CCN(CC)C1=CC2=CC(=C(C#N)C#N)CCC2CC1 (stereo unspecified) | 100% [at 66.6 µM]
